Some test systems named below: SR leukemia; RPMI-8226 leukemia; OVCAR-8 ovarian; OVCAR-5 ovarian; OVCAR-4 ovarian; SK-OV-3 ovarian; IGROV1 ovarian; OVCAR-3 ovarian; NCI/ADR-RES ovarian.
Common to all, as to experiment: NCI-60 one-dose screen, 48 h (100 = growth as untreated, 0 = no growth, -100 = all killed)
Holding throughout (details): 10 µM unless noted

Compounds without any hit were thinned out: in the full panel of roughly 83,000, 20% have a hit.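 Cell lines were cultured in 96-well plates, exposed to a single compound concentration, and assessed for percent growth 48 hours later.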 A number with no mark means an inactive call. The source made the active and inactive calls. Rule for the calls: active = growth percent below 10; inactive = the rest.

Turning to `CN1CCN(c2ccc(C(=O)Nc3n[nH]c4ccc(Cc5cc(F)cc(F)c5)cc34)c(NC3CCOCC3)c2)CC1`, the growth with SR leukemia is -28.6% (active); with RPMI-8226 leukemia, -29.6% (active); with OVCAR-8 ovarian, 22.6%; in the assay on OVCAR-5 ovarian, 1.41% (active); in the assay with OVCAR-4 ovarian it was -6.27% (active); with SK-OV-3 ovarian, 20.1%. In addition, the growth with IGROV1 ovarian is -46.1% (active); in the assay on OVCAR-3 ovarian, 32.8%; in the assay on NCI/ADR-RES ovarian it was 10.8%.

Consider `CN1C/C=C\CCOc2cccc(c2)-c2ccnc(n2)Nc2cccc(c2)C1`, for which the growth with SR leukemia is -29.1% (active); in the assay with RPMI-8226 leukemia, -42.5% (active); in the assay with OVCAR-8 ovarian, -22.4% (active); in the assay with OVCAR-5 ovarian it was 6.02% (active); with OVCAR-4 ovarian, -28.5% (active); in the assay with SK-OV-3 ovarian it was -17.2% (active). Besides, the growth with IGROV1 ovarian was -44.9% (active); in the assay on OVCAR-3 ovarian, 3.03% (active); in the assay on NCI/ADR-RES ovarian, -29% (active).

With `C=CC(=O)Nc1cc2c(Nc3ccc(F)c(Cl)c3)ncnc2cc1OCCCN1CCOCC1`, the growth was -8.22% (active) with SR leukemia; -9.72% (active) in the assay on RPMI-8226 leukemia; -17.6% (active) in the assay with OVCAR-8 ovarian; 35.6% in the assay on OVCAR-5 ovarian; 8.1% (active) in the assay with OVCAR-4 ovarian; -16.3% (active) in the assay on SK-OV-3 ovarian. The growth is -67.5% (active) with IGROV1 ovarian, 14.7% in the assay on OVCAR-3 ovarian and 13.8% in the assay with NCI/ADR-RES ovarian.

Turning to `COc1cc2ncnc(Oc3cccc(NC(=O)Nc4cc(C(C)(C)C(F)(F)F)on4)c3)c2cc1OC`, the growth in the assay with SR leukemia is 28.5%; in the assay on RPMI-8226 leukemia, 30.6%; in the assay on OVCAR-8 ovarian, 25.1%; in the assay with OVCAR-5 ovarian, 12.8%; with OVCAR-4 ovarian it was 36.3%; with SK-OV-3 ovarian it was -26.5% (active). In addition, the growth in the assay on IGROV1 ovarian is -11.1% (active); with OVCAR-3 ovarian, 50.4%; with NCI/ADR-RES ovarian, 23.9%.

Consider `COc1ccc(Br)cc1NC(=O)Nc1cccc2c1ccn2Cc1ccnc(N)c1`, for which the growth with SR leukemia was 7.97% (active); in the assay with RPMI-8226 leukemia it was 15.2%; with OVCAR-8 ovarian, 21.2%; in the assay with OVCAR-5 ovarian it was 47.8%; with OVCAR-4 ovarian, 38.8%; in the assay on SK-OV-3 ovarian, 26.7%. Moreover, the growth in the assay on IGROV1 ovarian was 36.3%; in the assay with OVCAR-3 ovarian, 67.4%; in the assay with NCI/ADR-RES ovarian, 31.1%.

Take `CCOc1cc2ncc(C#N)c(Nc3ccc(F)c(Cl)c3)c2cc1NC(=O)/C=C/CN(C)C`: the growth is -14% (active) in the assay on SR leukemia; -34.6% (active) in the assay on RPMI-8226 leukemia; -7.83% (active) with OVCAR-8 ovarian; -3.14% (active) with OVCAR-5 ovarian; -61.9% (active) with OVCAR-4 ovarian; -5.87% (active) with SK-OV-3 ovarian. In addition, the growth was -32.1% (active) in the assay on IGROV1 ovarian, -82.7% (active) in the assay with OVCAR-3 ovarian and 6.54% (active) with NCI/ADR-RES ovarian.

Take `CCCS(=O)(=O)Nc1ccc(F)c(C(=O)c2c[nH]c3ncc(-c4ccc(Cl)cc4)cc23)c1F`: the growth in the assay with SR leukemia was 15.3%; in the assay on RPMI-8226 leukemia, 29.2%; in the assay on OVCAR-8 ovarian, 32.1%; in the assay with OVCAR-5 ovarian, 49%; with OVCAR-4 ovarian, 49.3%; with SK-OV-3 ovarian, -0.481% (active). Besides, the growth in the assay on IGROV1 ovarian was 22.1%; with OVCAR-3 ovarian it was 65.4%; in the assay with NCI/ADR-RES ovarian, 48.9%.

Regarding `FC(F)c1nc2ccccc2n1-c1nc(N2CCOCC2)nc(N2CCOCC2)n1`, the growth is 1.58% (active) in the assay with SR leukemia; 8.02% (active) in the assay with RPMI-8226 leukemia; -8.56% (active) in the assay with OVCAR-8 ovarian; 1.3% (active) with OVCAR-5 ovarian; -17.1% (active) in the assay on OVCAR-4 ovarian; -46% (active) in the assay on SK-OV-3 ovarian. Besides, the growth with IGROV1 ovarian was -37% (active); in the assay with OVCAR-3 ovarian it was -0.63% (active); in the assay with NCI/ADR-RES ovarian, -12.9% (active).

As for `CCCCCCCC12Cc3ccccc3C1=Nc1c(c3ccccc3n1C)C2=O` (stereo unspecified), the growth with SR leukemia is 82.6%; in the assay with RPMI-8226 leukemia, 91.8%; in the assay with OVCAR-8 ovarian, 85.2%; in the assay on OVCAR-5 ovarian it was 86.5%; with OVCAR-4 ovarian it was 97.4%; in the assay on SK-OV-3 ovarian, 81.6%. Besides, the growth in the assay on IGROV1 ovarian was 69.5%; in the assay with OVCAR-3 ovarian it was 92.9%; in the assay with NCI/ADR-RES ovarian it was 94.2%.

For the compound `O=C(c1ccc(F)c(F)c1Nc1ccc(I)cc1F)N1CC(O)([C@@H]2CCCCN2)C1`, the growth was -15.2% (active) in the assay on SR leukemia; 26.7% in the assay with RPMI-8226 leukemia; 47.9% in the assay on OVCAR-8 ovarian; 7.14% (active) in the assay with OVCAR-5 ovarian; 27.8% in the assay with OVCAR-4 ovarian; 29.2% with SK-OV-3 ovarian. Moreover, the growth in the assay with IGROV1 ovarian is 2.25% (active); in the assay on OVCAR-3 ovarian it was 58.7%; in the assay on NCI/ADR-RES ovarian it was 39.7%.

Consider `COc1ccc2c(OCc3nnc4ccc(-c5ccccc5)nn34)ccnc2c1`, for which the growth is 80.9% [2.5 µM] with SR leukemia; 104% [2.5 µM] in the assay with RPMI-8226 leukemia; 102% [2.5 µM] in the assay with OVCAR-8 ovarian; 87.3% [2.5 µM] in the assay with OVCAR-5 ovarian; 100% [2.5 µM] with OVCAR-4 ovarian; 73.3% [2.5 µM] in the assay with SK-OV-3 ovarian. The growth with IGROV1 ovarian was 106% [2.5 µM]; in the assay on OVCAR-3 ovarian it was 110% [2.5 µM]; in the assay with NCI/ADR-RES ovarian, 76.3% [2.5 µM].

On to `COc1cc(Nc2ncc(F)c(Nc3ccc4c(n3)N(COP(=O)(O)O)C(=O)C(C)(C)O4)n2)cc(OC)c1OC`, for which the growth with SR leukemia is 21.6%; with RPMI-8226 leukemia, 46.4%; in the assay with OVCAR-8 ovarian it was 28.7%; with OVCAR-5 ovarian, 17.6%; in the assay with OVCAR-4 ovarian it was 44.1%; in the assay on SK-OV-3 ovarian, -41.4% (active). The growth with IGROV1 ovarian was -17.6% (active); with OVCAR-3 ovarian, 43.4%; in the assay on NCI/ADR-RES ovarian, 20.5%.

For the compound `c1cn2cc(-c3ccc4cn[nH]c4c3)nc(Nc3ccc(N4CCOCC4)cc3)c2n1`, the growth in the assay on SR leukemia was 50%; in the assay on RPMI-8226 leukemia it was 63.4%; in the assay with OVCAR-8 ovarian it was 20%; in the assay with OVCAR-5 ovarian, 64.2%; in the assay with OVCAR-4 ovarian, 3.99% (active); in the assay with SK-OV-3 ovarian, 21%. For the same compound, the growth in the assay on IGROV1 ovarian is 58.7%; in the assay with OVCAR-3 ovarian it was 71.9%; in the assay with NCI/ADR-RES ovarian, 39.2%.

In the case of `COC(=O)Nc1nc2ccc(C(=O)c3ccc(N(C)C4COC4)cc3)cc2[nH]1`, the growth is 14.4% with SR leukemia; 22.5% in the assay on RPMI-8226 leukemia; 11% in the assay on OVCAR-8 ovarian; 52.4% in the assay on OVCAR-5 ovarian; 57.2% in the assay on OVCAR-4 ovarian; 6.93% (active) with SK-OV-3 ovarian. Moreover, the growth in the assay on IGROV1 ovarian was 28.5%; in the assay with OVCAR-3 ovarian it was 31.9%; in the assay on NCI/ADR-RES ovarian, 12%.
